# Over roughly 2,900 compounds, “NF-kB SEAP reporter activity, fold change vs agonist alone” has its median near 0.99; the highest 2% begin near 2.6. The list comes from a sample in which the highest values are over-represented; it also holds similar structures and randomly drawn compounds.
# Assays:
# RAW-Dual [1] = test: NF-kB SEAP reporter activity, fold change vs agonist alone; cytotoxicity flag (confluency mask): not cytotoxic; higher = enhanced NF-kB activity
# Outline: (§1)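 RAW-Dual macrophages (50,000 cells/well in DMEM, 384-well plates) received 50 nL of library stock by pin tool, then a PRR agonist 1 h later, and were kept at 37 °C, 5% CO2. After 20 hours, supernatant was read for IRF by QuantiLuc luminescence and for NF-κB by QuantiBlue absorbance at 620 nm. Reporter activity is fold change over agonist-alone wells. Cytotoxic wells had IncuCyte confluency below 70% of agonist controls in both mask sets.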
# RAW-Dual [2] = test: NF-kB SEAP reporter activity, fold change vs agonist alone; higher = enhanced NF-kB activity; settings: library stock concentration (final ~1000-fold dilution): 10 mM
# Outline: as §1
# RAW-Dual [3] = test: NF-kB SEAP reporter activity, fold change vs agonist alone; cytotoxicity flag (confluency mask): cytotoxic (confluency <70% of control); higher = enhanced NF-kB activity
# Outline: as §1
# [4] = agonist: ODN 1826 (TLR9) 0.5 ug/mL
# [5] = agonist: Pam2CSK4 (TLR2/6) 0.1 ug/mL
# [6] = agonist: Pam3CSK4 (TLR2/1) 0.1 ug/mL
# [7] = cytotoxicity flag (confluency mask): not cytotoxic, agonist: Imiquimod (TLR7) […]
# [8] = cytotoxicity flag (confluency mask): not cytotoxic, agonist: MPLA (TLR4) […]
structure (smiles),measurement,setting,value
C=CC(=O)N1CC(Nc2ncnc3[nH]ccc23)CCC1C (stereo not drawn) (library stock concentration (final ~1000-fold dilution): 10 mM),NF-kB SEAP reporter activity,RAW-Dual [1]; agonist: LPS (TLR4) 0.1 ug/mL,0.655
same,NF-kB SEAP reporter activity,RAW-Dual [1]; [4],0.682
same,NF-kB SEAP reporter activity,RAW-Dual [1]; [5],0.56
same,NF-kB SEAP reporter activity,RAW-Dual [1]; [6],0.738
C=CC(=O)N1CC(Nc2ncnc3[nH]ccc23)CCC1C (stereo not drawn),NF-kB SEAP reporter activity,RAW-Dual [2]; [7],0.572
same,NF-kB SEAP reporter activity,RAW-Dual [2]; [8],0.785
CNCCC(Oc1cccc2ccccc12)c1cccs1 (stereo not drawn),NF-kB SEAP reporter activity,"RAW-Dual [2]; cytotoxicity flag (confluency mask): cytotoxic (confluency <70% of control), agonist: MPLA (TLR4) […]",1.98
CNCCC(Oc1cccc2ccccc12)c1cccs1 (stereo not drawn) (library stock concentration (final ~1000-fold dilution): 10 mM),NF-kB SEAP reporter activity,RAW-Dual [3]; agonist: LPS (TLR4) 0.1 ug/mL,1.1
same,NF-kB SEAP reporter activity,RAW-Dual [3]; [4],0.191
same,NF-kB SEAP reporter activity,RAW-Dual [3]; [5],0.797
same,NF-kB SEAP reporter activity,RAW-Dual [3]; [6],0.525
OCC1OC(c2ccc(Cl)c(Cc3ccc(OC4CCOC4)cc3)c2)C(O)C(O)C1O (stereo not drawn),NF-kB SEAP reporter activity,RAW-Dual [2]; [7],0.973
same,NF-kB SEAP reporter activity,RAW-Dual [2]; [8],1.06
OCC1OC(c2ccc(Cl)c(Cc3ccc(OC4CCOC4)cc3)c2)C(O)C(O)C1O (stereo not drawn) (library stock concentration (final ~1000-fold dilution): 10 mM),NF-kB SEAP reporter activity,RAW-Dual [1]; agonist: LPS (TLR4) 0.1 ug/mL,1.12
same,NF-kB SEAP reporter activity,RAW-Dual [1]; [4],1.07
same,NF-kB SEAP reporter activity,RAW-Dual [1]; [5],0.963
same,NF-kB SEAP reporter activity,RAW-Dual [1]; [6],0.983
O=C(Nc1ncc([N+](=O)[O-])s1)c1ccccc1O (library stock concentration (final ~1000-fold dilution): 10 mM),NF-kB SEAP reporter activity,RAW-Dual [1]; agonist: LPS (TLR4) 0.1 ug/mL,0.954
same,NF-kB SEAP reporter activity,RAW-Dual [1]; [4],1.21
same,NF-kB SEAP reporter activity,RAW-Dual [1]; [5],0.573
same,NF-kB SEAP reporter activity,RAW-Dual [1]; [6],0.684
COc1ccc(S(=O)(=O)NCc2ccc(C(=O)NCCc3ccc(Cl)cn3)cc2)cc1,NF-kB SEAP reporter activity,RAW-Dual [2]; [7],0.318
same,NF-kB SEAP reporter activity,RAW-Dual [2]; [8],1.19
COc1ccc(CNC(=O)Nc2ncc([N+](=O)[O-])s2)cc1 (library stock concentration (final ~1000-fold dilution): 10 mM),NF-kB SEAP reporter activity,RAW-Dual [1]; agonist: LPS (TLR4) 0.1 ug/mL,2.74
same,NF-kB SEAP reporter activity,RAW-Dual [1]; [4],1.64
same,NF-kB SEAP reporter activity,RAW-Dual [1]; [5],0.864
same,NF-kB SEAP reporter activity,RAW-Dual [1]; [6],1.32
O=C(Nc1ncc([N+](=O)[O-])s1)c1ccccc1O,NF-kB SEAP reporter activity,RAW-Dual [2]; [8],0.945
COc1ccc(S(=O)(=O)NCc2ccc(C(=O)NCCc3ccc(Cl)cn3)cc2)cc1 (library stock concentration (final ~1000-fold dilution): 10 mM),NF-kB SEAP reporter activity,RAW-Dual [1]; agonist: LPS (TLR4) 0.1 ug/mL,1.36
same,NF-kB SEAP reporter activity,RAW-Dual [1]; [4],1.15
same,NF-kB SEAP reporter activity,RAW-Dual [1]; [5],0.849
same,NF-kB SEAP reporter activity,RAW-Dual [1]; [6],1.49
COc1ccc(CNC(=O)Nc2ncc([N+](=O)[O-])s2)cc1,NF-kB SEAP reporter activity,RAW-Dual [2]; [7],1.2
same,NF-kB SEAP reporter activity,RAW-Dual [2]; [8],1.68
COCCOc1cnc2ccn(C(C)c3nnc4c(F)cc(-c5cnn(C)c5)cn34)c(=O)c2c1 (stereo not drawn),NF-kB SEAP reporter activity,RAW-Dual [2]; [7],1.01
same,NF-kB SEAP reporter activity,RAW-Dual [2]; [8],1.01
COCCOc1cnc2ccn(C(C)c3nnc4c(F)cc(-c5cnn(C)c5)cn34)c(=O)c2c1 (stereo not drawn) (library stock concentration (final ~1000-fold dilution): 10 mM),NF-kB SEAP reporter activity,RAW-Dual [1]; agonist: LPS (TLR4) 0.1 ug/mL,1.54
same,NF-kB SEAP reporter activity,RAW-Dual [1]; [4],1.11
same,NF-kB SEAP reporter activity,RAW-Dual [1]; [5],1.11
same,NF-kB SEAP reporter activity,RAW-Dual [1]; [6],1.13
CCCCCCCCCCCCCCCC(=O)OCC(O)C1OC(O)=C(O)C1=O (stereo not drawn) (library stock concentration (final ~1000-fold dilution): 10 mM),NF-kB SEAP reporter activity,RAW-Dual [1]; agonist: LPS (TLR4) 0.1 ug/mL,1.15
same,NF-kB SEAP reporter activity,RAW-Dual [1]; [4],0.825
same,NF-kB SEAP reporter activity,RAW-Dual [1]; [5],0.949
same,NF-kB SEAP reporter activity,RAW-Dual [1]; [6],0.67
CCCCCCCCCCCCCCCC(=O)OCC(O)C1OC(O)=C(O)C1=O (stereo not drawn),NF-kB SEAP reporter activity,RAW-Dual [2]; [7],0.898
same,NF-kB SEAP reporter activity,RAW-Dual [2]; [8],1.01
Cc1c[nH]c(-c2cnc(NCCNc3ccc(C#N)cn3)nc2-c2ccc(Cl)cc2Cl)n1.Cl (library stock concentration (final ~1000-fold dilution): 10 mM),NF-kB SEAP reporter activity,RAW-Dual [1]; agonist: LPS (TLR4) 0.1 ug/mL,2.97
same,NF-kB SEAP reporter activity,RAW-Dual [1]; [4],2.78
same,NF-kB SEAP reporter activity,RAW-Dual [1]; [5],1.84
same,NF-kB SEAP reporter activity,RAW-Dual [1]; [6],3.48
Cc1c[nH]c(-c2cnc(NCCNc3ccc(C#N)cn3)nc2-c2ccc(Cl)cc2Cl)n1.Cl,NF-kB SEAP reporter activity,RAW-Dual [2]; [7],2.27
same,NF-kB SEAP reporter activity,RAW-Dual [2]; [8],2.2
Cc1c[nH]c(-c2cnc(NCCNc3ccc(C#N)cn3)nc2-c2ccc(Cl)cc2Cl)n1,NF-kB SEAP reporter activity,RAW-Dual [2]; [7],2.12
same,NF-kB SEAP reporter activity,RAW-Dual [2]; [8],2.19
Cc1c[nH]c(-c2cnc(NCCNc3ccc(C#N)cn3)nc2-c2ccc(Cl)cc2Cl)n1 (library stock concentration (final ~1000-fold dilution): 10 mM),NF-kB SEAP reporter activity,RAW-Dual [1]; agonist: LPS (TLR4) 0.1 ug/mL,3.08
same,NF-kB SEAP reporter activity,RAW-Dual [1]; [4],2.65
same,NF-kB SEAP reporter activity,RAW-Dual [1]; [5],2.12
same,NF-kB SEAP reporter activity,RAW-Dual [1]; [6],2.9
